This note sets out measurements from PubChem BioAssay AID1347422 (Sanford-Burnham Center for Chemical Genomics, 2020).

The structures appear in SMILES notation. Whole data set: some 1,000 compounds, median “thermal shift dTm” near 0.19, cut for the highest 2% near 1.7. The list comes from a sample in which the highest values are over-represented; it also holds similar structures and randomly drawn compounds. Active and inactive are the calls of the source.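 The calls were made as follows: active = mean rise in melting temperature of at least 1 degC over same-plate control wells; inactive = below that, where a call was filed.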

Chain of Sulfhydryl oxidase 1 (Homo sapiens) (O00391 whole entry, looked up): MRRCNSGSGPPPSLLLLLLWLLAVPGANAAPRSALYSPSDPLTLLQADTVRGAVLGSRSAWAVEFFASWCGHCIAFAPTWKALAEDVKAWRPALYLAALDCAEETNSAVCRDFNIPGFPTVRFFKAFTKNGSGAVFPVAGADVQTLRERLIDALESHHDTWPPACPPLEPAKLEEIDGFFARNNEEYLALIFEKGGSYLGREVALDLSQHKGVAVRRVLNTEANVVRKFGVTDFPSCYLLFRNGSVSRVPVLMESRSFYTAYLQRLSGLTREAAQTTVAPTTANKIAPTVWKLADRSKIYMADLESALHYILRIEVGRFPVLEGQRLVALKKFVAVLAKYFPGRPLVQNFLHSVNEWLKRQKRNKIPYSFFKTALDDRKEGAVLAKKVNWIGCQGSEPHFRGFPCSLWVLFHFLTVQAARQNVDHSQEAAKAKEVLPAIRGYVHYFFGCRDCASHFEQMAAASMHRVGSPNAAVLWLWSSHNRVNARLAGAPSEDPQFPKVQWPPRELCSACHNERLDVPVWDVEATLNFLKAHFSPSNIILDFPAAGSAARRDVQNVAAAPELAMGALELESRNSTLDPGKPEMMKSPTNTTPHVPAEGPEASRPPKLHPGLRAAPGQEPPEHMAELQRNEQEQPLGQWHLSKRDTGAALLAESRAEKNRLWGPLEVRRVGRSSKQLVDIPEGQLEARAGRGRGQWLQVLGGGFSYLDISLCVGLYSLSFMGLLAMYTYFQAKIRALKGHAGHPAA

This experiment addresses Sulfhydryl oxidase 1 (Homo sapiens) (UniProt O00391). Nature of the experiment: QSOX1 binders by thermal stabilization, confirmation, QSOX1 inhibitor project, biophysical, protein thermal shift, single concentration (AID 1347422).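 Also: dTm is compound Tm minus mean Tm of DMSO-only wells on that plate.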 The following applies: recombinant hQSOX1 thermal shift, Sypro Orange, at 25 µM, stronger effect = higher value.
Regarding `COc1cccc(C(=O)NCCc2c[nH]c3ccc(C)cc23)c1`, the thermal shift dTm came to 0.07 °C.

Regarding `O=C(/C=C/c1ccc(Cl)cc1)Nc1cccnc1`, the thermal shift dTm was 2.02 °C (active).

As to `O=C(CCSc1nc2sc3c(c2c(=O)[nH]1)CCCC3)Nc1ccccc1`, the thermal shift dTm is 0.02 °C.

As to `CCCOC(=O)c1c(NC(=O)C2CC=CCC2C(=O)O)sc(C)c1-c1ccc(F)cc1` (centres undefined), the thermal shift dTm is 0.77 °C.

Consider `Oc1ccccc1C=Nc1ccc(Cc2ccc(N=Cc3ccccc3O)c(O)c2)cc1O`, for which the thermal shift dTm is 0.01 °C.

For the molecule `O=c1[nH]c(SCc2ccc(Cl)c(Cl)c2)nc2ccccc12`, the thermal shift dTm came to 0.11 °C.

Consider `CC(=O)Nc1cccc(NC(=O)c2cccc(NC(=O)c3ccco3)c2)c1`, for which the thermal shift dTm was determined as 0.37 °C.

As for `O=c1c2ccccc2ncn1CCCOc1ccc2ccccc2c1Br`, the thermal shift dTm was determined as 0.11 °C.

As for `Cc1ccc(-c2noc(CNC(=O)C34CC5CC(CC(C5)C3)C4)n2)cc1`, the thermal shift dTm turned out to be 0.16 °C.

As for `C=CCc1c(C)nc2c(-c3ccccc3)cnn2c1NCc1cccnc1`, the thermal shift dTm was -0.08 °C (inactive).

Consider `CC(=O)Nc1cccc(C(=O)Nc2ccc(Cl)cc2)c1`, for which the thermal shift dTm is -7.43 °C (inactive).

Turning to `COc1cccc(NC(=O)Nc2cccc3ccccc23)c1`, the thermal shift dTm amounted to 0.01 °C.

`O=S1(=O)CC2C(C1)N(c1cccc(C(F)(F)F)c1)C(=S)N2c1ccccc1` (centres undefined): the thermal shift dTm was -0.16 °C (inactive).

For `COc1ccc(NC(=O)Nc2cccc(Cn3cc(Cl)cn3)c2)cc1`, the thermal shift dTm is 2.14 °C (active).

For the molecule `O=C(Nc1ccc(Cl)cc1)Nc1ccc(S(=O)(=O)Nc2ncccn2)cc1`, the thermal shift dTm is 1.03 °C (active).

With `CCSC1=N/C(=C\c2ccc(-c3cccc(Cl)c3)o2)C(=O)S1`, the thermal shift dTm is 0.25 °C.

With `COc1ccc2[nH]cc(CCNC(=O)c3ccc(NC(C)=O)cc3)c2c1`, the thermal shift dTm is 1 °C (active).

For `Cc1nnc(NC(=O)c2ccc(NC(=O)c3ccco3)cc2)s1`, the thermal shift dTm stood at 0.7 °C.

In the case of `Cc1ccc(Nc2nc(-c3sc(C)nc3C)cs2)nc1`, the thermal shift dTm came to 0.16 °C.

Regarding `CCc1ccc(NC(=O)Nc2ccc(Br)cn2)cc1`, the thermal shift dTm stood at 0.09 °C.

Turning to `Cc1cccc(C(=O)Nc2cccc(-c3csc(C)n3)c2)c1`, the thermal shift dTm was 1.13 °C (active).

In the case of `O=C1OC(c2ccccc2)OC(=O)C1=Cc1ccc(-c2cccc(C(F)(F)F)c2)o1` (centres undefined), the thermal shift dTm is 1.07 °C (active).

Turning to `c1ccc(COc2ccc(-c3noc(-c4ccccn4)n3)cc2)cc1`, the thermal shift dTm was found to be 0.01 °C.

As for `Cc1ccc(NC(=O)C(C)Sc2nc3c(c(=O)[nH]2)CCCC3)cc1Cl` (centres undefined), the thermal shift dTm turned out to be 0.01 °C.

As for `COc1ccc2c(c1OC)C(=O)N(c1ccc(Cl)cc1)C2`, the thermal shift dTm was 0.81 °C.

In the case of `COc1ccc(NC(=O)c2ccc(Cl)s2)cc1OC`, the thermal shift dTm is 0.19 °C.

Take `C=CCSC1=N/C(=C\c2ccc(-c3cccc(Cl)c3)o2)C(=O)S1`: the thermal shift dTm is 0.63 °C.

As for `Clc1cccc(-c2cn3ccccc3n2)c1`, the thermal shift dTm was 0.71 °C.

On to `NC(=O)c1ccc(-c2ccc3[nH]ccc3c2)nc1`, for which the thermal shift dTm came to 0.79 °C.

As to `CCOc1ccc(NC(=O)Nc2cc(OC)c(OC)c(OC)c2)cc1`, the thermal shift dTm was 1.64 °C (active).

Take `CCN(CC)c1ccc2cc(-c3nc4ccccc4o3)c(=O)oc2c1`: the thermal shift dTm stood at 0.15 °C.

Take `COc1cccc(NC(=O)Nc2ccc(Cc3ccncc3)cc2)c1`: the thermal shift dTm was determined as 0.38 °C.

`CCOc1ccc(C(=O)Nc2cccc(-c3csc(C)n3)c2)cc1`: the thermal shift dTm is -0.65 °C (inactive).

Regarding `CCCc1cc(C(=O)Nc2ccc3[nH]ncc3c2)cs1`, the thermal shift dTm is 2.61 °C (active).

As for `COc1ccc(/C=C/C(=O)Nc2cccc(C(C)=O)c2)cc1`, the thermal shift dTm was 1.18 °C (active).

For the molecule `CCc1ccc(C(=O)Nc2cccc(NC(=O)c3ccco3)c2)cc1`, the thermal shift dTm is 2.18 °C (active).

As for `COc1ccc2[nH]cc(CCNC(=O)c3ccc(OC(C)=O)cc3)c2c1`, the thermal shift dTm was 0.81 °C.

As for `Cc1nc(NC(=O)c2ccc(Br)s2)sc1C`, the thermal shift dTm worked out at 0.27 °C.

For the molecule `CCCC(=O)Nc1cccc(NC(=O)/C=C/c2ccc(Cl)cc2)c1`, the thermal shift dTm was -31.6 °C (inactive).

As for `O=C(Nc1nccs1)c1cccc(NC(=O)c2cc3ccccc3o2)c1`, the thermal shift dTm is 1.07 °C (active).

On to `O=C(CCc1ccccc1)Nc1cccc(-c2nc3ccccc3s2)c1`, for which the thermal shift dTm amounted to 0.59 °C.

With `CC(NC(=O)c1ccc(-c2cc(Cl)ccc2Cl)o1)c1ccccc1` (centres undefined), the thermal shift dTm turned out to be 0.07 °C.

As for `Cc1cc(N(C)C)nc(N2CCN(C(=O)Nc3cccc(F)c3)CC2)n1`, the thermal shift dTm is -0.08 °C (inactive).

`N#Cc1cccc(NC(=O)c2cc3ccccc3o2)c1`: the thermal shift dTm was found to be 0.32 °C.

Consider `COc1cccc(C(=O)Nc2nc3ccc(Cl)cc3s2)c1`, for which the thermal shift dTm worked out at 0.62 °C.

Take `COc1ccccc1C(=O)NC(=S)Nc1ccc(NC(=O)C(C)C)cc1`: the thermal shift dTm came to 0.11 °C.

As for `O=C(Nc1nccs1)c1ccc(-c2cccc(Cl)c2Cl)o1`, the thermal shift dTm was determined as 0.19 °C.

As for `COc1ccc(NC(=O)CSCc2ccccc2C)cc1Cl`, the thermal shift dTm was 0.02 °C.

`COc1ccc(-c2c(-c3ccc(OC)c(C)c3O)n[nH]c2C(F)(F)F)cc1`: the thermal shift dTm was determined as 0.76 °C.

Consider `CCOc1ccc(NC(=O)Nc2cc(C)ccc2OC)cc1`, for which the thermal shift dTm is 0.34 °C.

For the molecule `CCOc1ccc(C(=O)Nc2cc(C)ccn2)cc1[N+](=O)[O-]`, the thermal shift dTm was 0.43 °C.

`O=C(Nc1ccc2[nH]ncc2c1)c1cccc(F)c1`: the thermal shift dTm is 1.63 °C (active).

On to `CCC(c1ccccc1)c1nnc(NC(=O)Nc2ccccc2F)s1` (centres undefined), for which the thermal shift dTm worked out at 0.2 °C.

Regarding `O=C(Nc1nccs1)c1ccccc1OCc1ccccc1`, the thermal shift dTm was 0.37 °C.
